Bioassay records as filed in PubChem BioAssay.
In the library only some 3.3% were active in any assay of this set; here they are far more common.
AmpC inh detg = AmpC beta-lactamase inhibition with detergent present. AmpC hydrolysis of nitrocefin, absorbance 480 nm, 0.01% Triton. 370,000 tested, 0.041% active. Potency, µM (highest dose often 114 µM), for inactives: top-dose activity change, negative = inhibition, most hits filed as inhibitors;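 further: 0% = no-compound wells and -100% = no-enzyme wells; nearly all actives have a fitted effect of over 25% in size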
Target sequence (P00811 whole entry, looked up): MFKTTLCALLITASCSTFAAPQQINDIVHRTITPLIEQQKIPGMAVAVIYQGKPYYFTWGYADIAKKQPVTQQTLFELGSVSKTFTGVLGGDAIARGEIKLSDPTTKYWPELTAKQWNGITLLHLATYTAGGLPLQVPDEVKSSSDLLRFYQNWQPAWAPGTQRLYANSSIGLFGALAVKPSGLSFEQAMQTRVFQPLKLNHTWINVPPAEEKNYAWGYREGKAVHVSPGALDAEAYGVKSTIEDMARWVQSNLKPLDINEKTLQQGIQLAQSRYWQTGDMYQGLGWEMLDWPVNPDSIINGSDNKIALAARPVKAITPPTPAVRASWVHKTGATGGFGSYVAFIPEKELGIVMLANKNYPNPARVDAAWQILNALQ
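20 mM phosphate pH 7.0 + 0.01% (detergent screen) or 0.0001% Triton X-100; 5.3 nM AmpC reagent; cpd preinc 15 min RT; nitrocefin (800 uM stock) to start; A480 q20 s × 4 min; Activity was normalised to no-enzyme and no-compound control wells.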
AmpC inh no detg = AmpC beta-lactamase inhibition without detergent; P00811; AmpC nitrocefin hydrolysis, absorbance 480 nm, 0.0001% Triton; Potency, µM (highest dose often 57.1 µM), inactives show top-dose activity change, negative = inhibition, hits mostly inhibitors; 330,000 tested, 0.52% active; AID 485341;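 further: plate controls were no compound for no effect and no enzyme for full effect; nearly all actives have a fitted effect of over 20% in size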
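AmpC (5.3 nM in the dispensed reagent) in 20 mM phosphate pH 7.0 with 0.01% (detergent screen) or 0.0001% Triton X-100 was preincubated with compounds for 15 min at room temperature. Nitrocefin was then added from an 800 uM solution, and hydrolysis was followed at 480 nm.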
Sm TGR block = S. mansoni TGR enzyme inhibition | AID 485364 | purified TGR, DTNB reduction, TNB absorbance 405 nm | Q962Y6 | 360,000 tested, 3% active | Potency, µM (highest dose often 114 µM), without a hit: at the top dose activity change, negative = inhibition, usual class: inhibitors; further: nearly all actives have a fitted effect of over 60% in size
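TGR 20 nM + NADPH 100 uM (dispensed conc.), cpd preinc 15 min RT; start with NADPH (500 uM addition) then DTNB (15 mM addition). Kinetic TNB absorbance, 405 nm filter. Four-parameter Hill fit across titration.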
Starred values were filed as active, the others as inactive; ? = inconclusive; nt = not tested or not shown; ! = not confirmed by another sample; [ ] = dose if it differs, or a comment. The call rests on the fitted dose curve; in most records, active means well fitted curve in the direction sought with a large enough effect; inconclusive means small, poorly fitted or top-dose-only effect, or another doubt; inactive means no such curve, though single readings can be large; an effect the other way counts as inactive or inconclusive. Unless noted, on the % scale 0 is the no-effect control and ±100 the full control effect; potency means the concentration at half of the fitted maximal effect.

SMILES	AmpC inh detg	AmpC inh no detg	Sm TGR block
COc1ccc(CN(C)CC2CCCN(CCc3ccccc3C)C2)cc1O (configuration not stated)	-15%	18%	-23%
CC(=O)/C(=N/Nc1cccc(C)c1)N1CCOCC1	0%	-10%	50µM*
CC1CC(C)CN(S(=O)(=O)c2ccc(NC(=O)CCNC(=O)c3ccc([N+](=O)[O-])cc3)cc2)C1 (configuration not stated)	6%	-16%	7%
CCCCn1c(N)c(N(CCOC)C(=O)c2ccc(-n3c(C)ccc3C)cc2)c(=O)[nH]c1=O	0%	52%	40µM*
CC(=O)Nc1ccc2c(c1)CCCC2=O	-9%	-9%	32µM*
CCCCCCCC(=O)NN=C1CCN(Cc2ccccc2)CC1	-5%	15%	-6%
O=C(CSCc1cccc(Br)c1)NC1CC1	-12%	-14%	-10%
Cc1ccc(N2C(N)=C(C#N)C(c3cccnc3)C3=C2CC(C)(C)CC3=O)cc1 (configuration not stated)	-2%	14%	40µM*
O=C(COC(=O)c1cc(=O)[nH]c2ccccc12)Nc1ccc(F)cc1	nt	-23%	nt
CC(C)[C@H](NC(=O)N1CC(=O)Nc2ccccc21)C(=O)N[C@H](Cc1ccccc1)C(=O)O	-4%	-17%	7%
Cc1ccc(-n2ncc(Br)c(Br)c2=O)cc1	1%	-21%[2.29 µM]	6.3µM*
O=C(c1ccccc1)c1ccc2nc(N3CCN(c4ccc(F)cc4)CC3)c3nncn3c2c1	2%	nt	-2%
Cc1nn(C)c(C(=O)Sc2cccc(Cl)c2)c1[N+](=O)[O-]	2%	-26%	1.4µM*
CN(C(=O)c1ccc(Oc2ccc([N+](=O)[O-])cc2)cc1)C1CCCCC1	-5%	32%	-1%
Cn1c(=NC(=O)c2ccco2)sc2ccccc21	-2%	-7%	nt
CCOc1ccc(/C=C/c2nc(C#N)c(NC(C)c3ccccc3)o2)cc1 (configuration not stated)	11%	nt	-5%
COc1ccc(CN2CCN(Cc3ccc4cc(F)ccc4n3)CC2CCO)c(C)c1C (configuration not stated)	-2%	137%	22µM*
CCOc1ccc(S(=O)(=O)N2CCCC(C(=O)N3CCOCC3)C2)cc1Cl (configuration not stated)	1%	66%	6%
CS(=O)(=O)c1ccc(-n2nnc3ccccc32)c([N+](=O)[O-])c1	2%	-18%	-1%
CCN(Cc1ccccc1)C(=O)CC(=O)N(CC)Cc1ccccc1	3%	37%	3%
COc1ccc(/C(O)=C2/C(=O)C(=O)N(Cc3ccco3)C2c2cccs2)cc1 (configuration not stated)	-4%	-25%	2%
COc1cccc(C2=NO[C@@H]3C(=O)N(c4ccc5c(c4)OCCO5)C(=O)[C@H]23)c1OC	-15%	-7%	40µM*
NC(=O)Cn1c(=O)n(CCCCCC(=O)NCc2ccccc2)c(=O)c2sccc21	17%	nt	8%
Cc1ccc(OCC(=O)NCc2ccco2)c([N+](=O)[O-])n1	7%	-5%	nt
CCOc1cc(CN2CCN(c3cccc(C(F)(F)F)c3)CC2)ccc1O	1%	25%	45µM*
SMILES	AmpC inh detg	AmpC inh no detg	Sm TGR block
COc1ccccc1NS(=O)(=O)c1cc(NC(=O)C2CC2)ccc1N1CCOCC1	-1%	-10%	47%
O=C(CSc1nnc(CNC(=O)c2c(F)cccc2Cl)o1)NC1CCCC1	-14%	-1%	-25%
CCCN(C(=O)c1cc(-c2ccco2)nc2ccccc12)c1c(N)n(Cc2ccccc2)c(=O)[nH]c1=O	?	-1%	8.9µM*
COc1cc(C2Nc3cccc4cccc(c34)N2)cc(OC)c1OC(C)=O	2%	-31%	8.9µM*
COC(=O)c1ccccc1NC(=O)c1ccc(=O)n(Cc2cccc(C)c2)c1	2%	nt	5%
Cc1ccc(-c2nn[nH]n2)o1	-10%	-7%	45µM*
CC1(c2nnc(Cc3ccccc3)o2)CC(c2cccc([N+](=O)[O-])c2)=NO1 (configuration not stated)	-10%	-8%	45µM*
COc1cc(/C=N\NC(=O)c2ccc(-c3ccccc3)cc2)cc(OC)c1OC(C)=O	4%	53%	?
O=C(Cc1ccccc1)NNC(=O)c1ccccc1C(=O)O	-1%	-28%	3%
C=CCn1c(=NC(=O)c2cccs2)sc2cccc(OC)c21	10%	-34%	5%
CCOC(=O)N1CCN(C(=O)C2CCN(Cc3ccc(O)c(OCC)c3)CC2)CC1	-12%	-15%	32µM*
Cc1ccccc1C(=O)Nc1nnc(SCC(=O)NC2CC2)s1	11%	-19%	6%
O=C(COC(=O)c1ccc([N+](=O)[O-])s1)Nc1ccccc1	-6%	-8%	?
COc1ccc(OC)c(C2C(C#N)=C(N)Oc3c2c(C)nn3-c2ccc(C)cc2)c1 (configuration not stated)	5%	-21%	-5%
CCN(C(=O)COC(=O)/C=C/c1ccco1)c1c(N)n(Cc2ccccc2)c(=O)[nH]c1=O	-8%	1%	20µM*
Cc1ccc(C(=O)N2CCN(Cc3ccc4c(c3)OCO4)CC2)cc1S(=O)(=O)N1CCOCC1	-3%	134%	-26%
COc1ccc(N2C(=O)CC(N3CCCCC3)C2=O)cc1 (configuration not stated)	?	-6%[11.4 µM]	32µM*
O=C(N/N=C\C=C\c1ccco1)C1COc2ccccc2O1 (configuration not stated)	3%	-45%	3.2µM*
CCC1CCCCN1S(=O)(=O)c1ccc2[nH]c(=O)ccc2c1 (configuration not stated)	-10%	-24%	-31%
O=C1C2C3C=CC(C3)C2C(=O)N1c1ccc2c(c1)OCO2 (configuration not stated)	2%	-10%	-15%
COc1ccccc1CN(C)C(=O)CN1CCN(C(=O)c2cccs2)CC1	-4%	88%	-28%
COc1ccc(OCC(O)Cn2c(N3CCCCC3)nc3c2c(=O)n(C)c(=O)n3C)cc1 (configuration not stated)	4%	138%	6%
S=C(NCc1ccc2[nH]c3c(c2c1)CCCC3)Nc1ccccc1	1%	?	-4%
COc1ccc(N2C(=O)[C@H]3[C@@H](C2=O)C2c4ccccc4C=NN2[C@H]3C(=O)C(C)(C)C)cc1 (some centres not stated)	-9%	15%	4%
Cn1nnnc1SCCCNCc1cc(Br)ccc1OCc1ccccc1	12%	nt	-1%
COc1ccc(CCn2c(O)cc3nn(-c4nc5ccccc5s4)c(=O)c-3c2C)cc1	2%	10µM*	7%
O=C1Nc2c(c(=O)[nH]c(=O)n2-c2ccc(F)cc2)C1(NS(=O)(=O)c1ccccc1)C(F)(F)F (configuration not stated)	-2%	5%	9%
